Reference: the supplement of paper PMC8728848
This is one part of a sample in which the strongest signals are shown more often than they occur.

Columns and labels:
Experiment in all cases: glycan array binding signal (z-score within array); higher = stronger binding
Conditions in all cases: glycan notation: IUPAC condensed, linker removed
Fuc(a1-2)Gal(b1-3)GlcNAc = target: Fuc(a1-2)Gal(b1-3)GlcNAc
Outline: (§1)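 From the Consortium for Functional Glycomics database, 3228 arrays were curated, keeping only those whose protein sequence was available. Binding is given as a within-array Z-score averaged across arrays sharing a protein sequence and across linkers. Negative Z-scores can be read as non-binding.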

Fuc(a1-2)Gal(b1-4)Glc = target: Fuc(a1-2)Gal(b1-4)Glc
Outline: as §1

Fuc(a1-2)Gal(b1-4)GlcNAc = target: Fuc(a1-2)Gal(b1-4)GlcNAc
Outline: as §1

[1] = target: Fuc(a1-2)Gal(b1-4)GlcNAc(b1-2)Man(a1-3)[Fuc(a1-2)Gal(b1-4)GlcNAc(b1-2)Man(a1-6)]Man(b1-4)GlcNAc(b1-4)GlcNAc
Outline: as §1

[2] = target: Fuc(a1-2)Gal(b1-4)GlcNAc(b1-3)Gal(b1-4)GlcNAc
Outline: as §1

[3] = target: Fuc(a1-2)Gal(b1-4)GlcNAc(b1-3)[Fuc(a1-3)[Gal(b1-4)]GlcNAc(b1-6)]Gal(b1-4)Glc
Outline: as §1

[4] = target: Fuc(a1-2)Gal(b1-4)[Fuc(a1-3)]GlcNAc
Outline: as §1

[5] = target: Fuc(a1-2)Gal(b1-4)[Fuc(a1-3)]GlcNAc(b1-3)Gal(b1-4)[Fuc(a1-3)]GlcNAc(b1-3)Gal(b1-4)[Fuc(a1-3)]GlcNAc
Outline: as §1

[6] = target: Fuc(a1-2)[Gal(a1-3)]Gal(b1-4)[Fuc(a1-3)]Glc
Outline: as §1

[7] = target: Fuc(a1-2)[Gal(a1-3)]Gal(b1-4)[Fuc(a1-3)]GlcNAc
Outline: as §1

[8] = target: Fuc(a1-2)[GalNAc(a1-3)]Gal(b1-3)GlcNAc(b1-6)GalNAc
Outline: as §1

[9] = target: Fuc(a1-2)[GalNAc(a1-3)]Gal(b1-4)GlcNAc
Outline: as §1

[10] = target: Fuc(a1-2)[GalNAc(a1-3)]Gal(b1-4)GlcNAc(b1-2)Man(a1-3)[Fuc(a1-2)[GalNAc(a1-3)]Gal(b1-4)GlcNAc(b1-2)Man(a1-6)]Man(b1-4)GlcNAc(b1-4)GlcNAc
Outline: as §1

[11] = target: Fuc(a1-3)[Gal(b1-4)]GlcNAc(b1-2)Man(a1-3)[Fuc(a1-3)[Gal(b1-4)]GlcNAc(b1-2)Man(a1-6)]Man(b1-4)GlcNAc(b1-4)[Fuc(a1-6)]GlcNAc
Outline: as §1

[12] = target: Gal(a1-3)Gal(b1-3)GlcNAc(b1-2)Man
Outline: as §1

[13] = target: Gal(b1-3)GlcNAc(a1-3)Gal(b1-4)GlcNAc
Outline: as §1

Gal(b1-3)GlcNAc(b1-2)Man = target: Gal(b1-3)GlcNAc(b1-2)Man
Outline: as §1

[14] = target: Gal(b1-3)[Neu5Ac(a2-6)]GlcNAc(b1-4)Gal(b1-4)Glc
Outline: as §1

[15] = target: Gal(b1-4)GlcNAc(b1-3)GalNAc
Outline: as §1

Gal3S6S(b1-4)GlcNAc = target: Gal3S6S(b1-4)GlcNAc
Outline: as §1

Gal6S(b1-3)GlcNAc = target: Gal6S(b1-3)GlcNAc
Outline: as §1

Gal6S(b1-4)Glc = target: Gal6S(b1-4)Glc
Outline: as §1

GalNAc(b1-3)GalNAc = target: GalNAc(b1-3)GalNAc
Outline: as §1

Glc(b1-4)Glc = target: Glc(b1-4)Glc
Outline: as §1

GlcA(b1-3)GlcNAc = target: GlcA(b1-3)GlcNAc
Outline: as §1

[16] = target: GlcNAc(a1-4)Gal(b1-3)GlcNAc
Outline: as §1

[17] = target: GlcNAc(b1-3)Gal(b1-4)GlcNAc(b1-3)Gal(b1-4)GlcNAc(b1-2)Man(a1-3)[GlcNAc(b1-3)Gal(b1-4)GlcNAc(b1-3)Gal(b1-4)GlcNAc(b1-2)Man(a1-6)]Man(b1-4)GlcNAc(b1-4)[Fuc(a1-6)]GlcNAc
Outline: as §1

[18] = target: GlcNAc(b1-3)Gal(b1-4)GlcNAc(b1-3)Gal(b1-4)GlcNAc(b1-3)Gal(b1-4)GlcNAc(b1-3)Gal(b1-4)GlcNAc(b1-2)Man(a1-3)[GlcNAc(b1-3)Gal(b1-4)GlcNAc(b1-3)Gal(b1-4)GlcNAc(b1-3)Gal(b1-4)GlcNAc(b1-3)Gal(b1-4)GlcNAc(b1-2)Man(a1-6)]Man(b1-4)GlcNAc(b1-4)[Fuc(a1-6)]GlcNAc
Outline: as §1

Kdn(a2-3)Gal(b1-3)GlcNAc = target: Kdn(a2-3)Gal(b1-3)GlcNAc
Outline: as §1

[19] = target: Neu5Ac(a2-3)Gal(b1-3)GalNAc
Outline: as §1

[20] = target: Neu5Ac(a2-3)Gal(b1-3)GalNAc(b1-4)[Neu5Ac(a2-8)Neu5Ac(a2-3)]Gal(b1-4)Glc
Outline: as §1

[21] = target: Neu5Ac(a2-3)Gal(b1-3)GlcNAc
Outline: as §1

[22] = target: Neu5Ac(a2-3)Gal(b1-3)GlcNAc(b1-2)[Neu5Ac(a2-3)Gal(b1-3)GlcNAc(b1-4)]Man(a1-6)[Neu5Ac(a2-3)Gal(b1-3)GlcNAc(b1-2)Man(a1-3)]Man(b1-4)GlcNAc(b1-4)GlcNAc
Outline: as §1

[23] = target: Neu5Ac(a2-3)Gal(b1-3)GlcNAc(b1-3)Gal(b1-4)GlcNAc
Outline: as §1

[24] = target: Neu5Ac(a2-3)Gal(b1-3)[Fuc(a1-4)]GlcNAc
Outline: as §1

[25] = target: Neu5Ac(a2-3)Gal(b1-3)[Fuc(a1-4)]GlcNAc(b1-3)Gal(b1-3)[Fuc(a1-4)]GlcNAc
Outline: as §1

[26] = target: Neu5Ac(a2-3)Gal(b1-3)[Fuc(a1-4)]GlcNAc(b1-3)Gal(b1-4)[Fuc(a1-3)]GlcNAc
Outline: as §1

[27] = target: Neu5Ac(a2-3)Gal(b1-3)]Neu5Ac(a2-3)Gal(b1-4)]GlcNAc
Outline: as §1

[28] = target: Neu5Ac(a2-3)Gal(b1-4)GlcNAc(b1-2)Man(a1-3)[Neu5Ac(a2-3)Gal(b1-4)GlcNAc(b1-2)Man(a1-6)]Man(b1-4)GlcNAc(b1-4)GlcNAc
Outline: as §1

[29] = target: Neu5Ac(a2-3)Gal(b1-4)GlcNAc(b1-3)Gal(b1-4)GlcNAc
Outline: as §1

[30] = target: Neu5Ac(a2-3)Gal(b1-4)GlcNAc6S
Outline: as §1

[31] = target: Neu5Ac(a2-3)Gal(b1-4)[Fuc(a1-3)]GlcNAc(b1-3)Gal
Outline: as §1

[32] = target: Neu5Ac(a2-3)Gal6S(b1-4)GlcNAc
Outline: as §1

[33] = target: Neu5Ac(a2-3)Gal6S(b1-4)[Fuc(a1-3)]GlcNAc
Outline: as §1

[34] = target: Neu5Ac(a2-3)GalNAc(b1-4)GlcNAc
Outline: as §1

[35] = target: Neu5Ac(a2-6)Gal(b1-4)GlcNAc(b1-3)Gal(b1-4)GlcNAc(b1-6)[Gal(b1-3)]GalNAc
Outline: as §1

[36] = target: Neu5Ac(a2-6)Gal(b1-4)GlcNAc(b1-6)[Gal(b1-3)GlcNAc(b1-3)]Gal(b1-4)Glc
Outline: as §1

Neu5Ac(a2-8)Neu5Ac = target: Neu5Ac(a2-8)Neu5Ac
Outline: as §1

[37] = target: Neu5Ac(a2-8)Neu5Ac(a2-3)Gal(b1-3)GalNAc(b1-4)[Neu5Ac(a2-3)]Gal(b1-4)Glc
Outline: as §1

[38] = target: Neu5Ac(a2-8)Neu5Ac(a2-8)Neu5Ac
Outline: as §1

[39] = target: Neu5Ac(a2-8)Neu5Ac(a2-8)Neu5Ac(a2-8)Neu5Ac(a2-3)[GalNAc(b1-4)]Gal(b1-4)Glc
Outline: as §1

[40] = target: Neu5Gc(a2-3)Gal(b1-4)GlcNAc(b1-3)Gal(b1-4)GlcNAc(b1-2)Man(a1-3)[Neu5Gc(a2-3)Gal(b1-4)GlcNAc(b1-3)Gal(b1-4)GlcNAc(b1-2)Man(a1-6)]Man(b1-4)GlcNAc(b1-4)GlcNAc
Outline: as §1

[41] = target: Neu5Gc(a2-6)Gal(b1-4)GlcNAc
Outline: as §1

B1: CBM40 CPF071 (Clostridium perfringens) (protein)
chain: MAHHHHHHVGTGSNDDDDKSPDPMLSSLGEYKDINLESSNASNITYDLEKYKNLDEGTIVVRFNSKDSKIQSLLGISNSKTKNGYFNFYVTNSRVGFELRNQKNEGNTQNGTENLVHMYKDVALNDGDNTVALKIEKNKGYKLFLNGKMIKEVKDTNTKFLNNIENLDSAFIGKTNRYGQSNEYNFKGNIGFMNIYNEPLGDDYLLSKTGETK
- glycan array binding signal (z-score) (Fuc(a1-2)Gal(b1-3)GlcNAc): -0.384
- glycan array binding signal (z-score) (Fuc(a1-2)Gal(b1-4)Glc): -0.55
- glycan array binding signal (z-score) (Fuc(a1-2)Gal(b1-4)GlcNAc): -0.027
- glycan array binding signal (z-score) [1]: -0.22
- glycan array binding signal (z-score) [2]: 0.231
- glycan array binding signal (z-score) [3]: 2.74
- glycan array binding signal (z-score) [4]: 0.074
- glycan array binding signal (z-score) [5]: 0.635
- glycan array binding signal (z-score) [6]: -0.299
- glycan array binding signal (z-score) [7]: -0.541
- glycan array binding signal (z-score) [8]: 0.171
- glycan array binding signal (z-score) [9]: -0.116
- glycan array binding signal (z-score) [10]: -0.216
- glycan array binding signal (z-score) [11]: -0.443
- glycan array binding signal (z-score) [12]: 0.599
- glycan array binding signal (z-score) [13]: -0.517
- glycan array binding signal (z-score) (Gal(b1-3)GlcNAc(b1-2)Man): -0.631
- glycan array binding signal (z-score) [14]: -0.087
- glycan array binding signal (z-score) [15]: -0.419
- glycan array binding signal (z-score) (Gal3S6S(b1-4)GlcNAc): -0.144
- glycan array binding signal (z-score) (Gal6S(b1-3)GlcNAc): -0.48
- glycan array binding signal (z-score) (Gal6S(b1-4)Glc): -0.246
- glycan array binding signal (z-score) (GalNAc(b1-3)GalNAc): 0.09
- glycan array binding signal (z-score) (Glc(b1-4)Glc): 2.37
- glycan array binding signal (z-score) (GlcA(b1-3)GlcNAc): 0.262
- glycan array binding signal (z-score) [16]: -0.341
- glycan array binding signal (z-score) [17]: -0.411
- glycan array binding signal (z-score) [18]: -0.108
- glycan array binding signal (z-score) (Kdn(a2-3)Gal(b1-3)GlcNAc): -0.464
- glycan array binding signal (z-score) [19]: -0.019
- glycan array binding signal (z-score) [20]: -0.469
- glycan array binding signal (z-score) [21]: 0.994
- glycan array binding signal (z-score) [22]: 2.77
- glycan array binding signal (z-score) [23]: -0.328
- glycan array binding signal (z-score) [24]: 2.38
- glycan array binding signal (z-score) [25]: 0.256
- glycan array binding signal (z-score) [26]: 1.09
- glycan array binding signal (z-score) [27]: 10.7
- glycan array binding signal (z-score) [28]: -0.305
- glycan array binding signal (z-score) [29]: 1.96
- glycan array binding signal (z-score) [30]: 5.07
- glycan array binding signal (z-score) [31]: 1.97
- glycan array binding signal (z-score) [32]: 16.3
- glycan array binding signal (z-score) [33]: 5.09
- glycan array binding signal (z-score) [34]: 0.216
- glycan array binding signal (z-score) [35]: 0.025
- glycan array binding signal (z-score) [36]: -0.069
- glycan array binding signal (z-score) (Neu5Ac(a2-8)Neu5Ac): 0.538
- glycan array binding signal (z-score) [37]: -0.205
- glycan array binding signal (z-score) [38]: -0.128
- glycan array binding signal (z-score) [39]: -0.358
- glycan array binding signal (z-score) [40]: 2.46
- glycan array binding signal (z-score) [41]: -0.336
